# According to the supplement of paper PMC8728848:
# Only a selection was taken, and the strongest signals are over-represented in it overall.
# B1: AT1G77380(17) (Arabidopsis thaliana), Q39134 (protein)
# chain: MVQNHQTVLAVDMPQTGGSKYLDDDGKNKRTGSVWTASAHIITAVIGSGVLSLAWATAQLGWLAGPVVMLLFSAVTYFTSSLLAACYRSGDPISGKRNYTYMDAVRSNLGGVKVTLCGIVQYLNIFGVAIGYTIASAISMMAIKRSNCFHKSGGKDPCHMNSNPYMIAFGLVQILFSQIPDFDQLWWLSILAAVMSFTYSSAGLALGIAQVVVNGKVKGSLTGISIGAVTETQKIWRTFQALGDIAFAYSYSIILIEIQDTVKSPPSEEKTMKKATLVSVSVTTMFYMLCGCMGYAAFGDLSPGNLLTGFGFYNPYWLLDIANAAIVIHLIGAYQVYCQPLFAFIEKQASIQFPDSEFIAKDIKIPIPGFKPLRLNVFRLIWRTVFVIITTVISMLLPFFNDVVGLLGALGFWPLTVYFPVEMYIAQKKIPRWSTRWVCLQVFSLGCLVVSIAAAAGSIAGVLLDLKSYKPFRSEY
# Experiments:
# Test in all cases: glycan array binding signal (z-score within array); higher = stronger binding
# Details in all cases: glycan notation: IUPAC condensed, linker removed
# [1] = target: Fuc(a1-2)Gal
# Summary of the method: (§1)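 Negative Z-scores can be read as non-binding. The Z-score is calculated within each array and then averaged across arrays of one protein sequence at different concentrations or buffers and across linkers. Arrays, 3228 in all, were curated from the Consortium for Functional Glycomics database and kept only where the protein sequence was available.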
# [2] = target: Fuc(a1-2)Gal(b1-3)GalNAc(a1-3)[Fuc(a1-2)]Gal(b1-4)GlcNAc
# Summary of the method: as §1
# [3] = target: Fuc(a1-2)Gal(b1-3)GlcNAc(b1-3)[Neu5Ac(a2-6)Gal(b1-4)GlcNAc(b1-6)]Gal(b1-4)Glc
# Summary of the method: as §1
# [4] = target: Fuc(a1-2)Gal(b1-4)GlcNAc(b1-2)Man(a1-3)[Fuc(a1-2)Gal(b1-4)GlcNAc(b1-2)Man(a1-6)]Man(b1-4)GlcNAc(b1-4)GlcNAc
# Summary of the method: as §1
# [5] = target: Fuc(a1-2)Gal(b1-4)GlcNAc(b1-3)[Fuc(a1-3)[Gal(b1-4)]GlcNAc(b1-6)]Gal(b1-4)Glc
# Summary of the method: as §1
# [6] = target: Fuc(a1-2)Gal(b1-4)GlcNAc(b1-6)GalNAc
# Summary of the method: as §1
# [7] = target: Fuc(a1-2)[Gal(a1-3)]Gal(b1-4)GlcNAc(b1-6)GalNAc
# Summary of the method: as §1
# [8] = target: Fuc(a1-2)[GalNAc(a1-3)]Gal(b1-3)GalNAc(b1-3)Gal(a1-4)Gal(b1-4)Glc
# Summary of the method: as §1
# [9] = target: Fuc(a1-2)[GalNAc(a1-3)]Gal(b1-3)GlcNAc(b1-2)Man(a1-3)[Fuc(a1-2)[GalNAc(a1-3)]Gal(b1-3)GlcNAc(b1-2)Man(a1-6)]Man(b1-4)GlcNAc(b1-4)[Fuc(a1-6)]GlcNAc
# Summary of the method: as §1
# [10] = target: Fuc(a1-2)[GalNAc(a1-3)]Gal(b1-4)GlcNAc(b1-2)Man
# Summary of the method: as §1
# [11] = target: Fuc(a1-3)[Gal(b1-4)]GlcNAc(b1-3)Gal(b1-4)[Fuc(a1-3)]GlcNAc
# Summary of the method: as §1
# [12] = target: Fuc(a1-3)[Gal(b1-4)]GlcNAc(b1-3)GalNAc
# Summary of the method: as §1
# [13] = target: Fuc(a1-3)[Gal(b1-4)]GlcNAc(b1-6)[Gal(b1-3)GlcNAc(b1-3)]Gal(b1-4)Glc
# Summary of the method: as §1
# [14] = target: Gal(a1-3)Gal(b1-3)GlcNAc(b1-6)GalNAc
# Summary of the method: as §1
# [15] = target: Gal(a1-3)[Gal(a1-4)]Gal(b1-4)GlcNAc
# Summary of the method: as §1
# [16] = target: Gal(a1-6)Glc
# Summary of the method: as §1
# [17] = target: Gal(b1-3)GalNAc(b1-3)Gal
# Summary of the method: as §1
# [18] = target: Gal(b1-3)GlcNAc(b1-2)Man(a1-3)[Gal(b1-3)GlcNAc(b1-2)Man(a1-6)]Man(b1-4)GlcNAc(b1-4)[Fuc(a1-6)]GlcNAc
# Summary of the method: as §1
# [19] = target: Gal(b1-3)GlcNAc(b1-3)Gal(b1-4)GlcNAc(b1-6)[Gal(b1-3)GlcNAc(b1-3)]Gal(b1-4)Glc
# Summary of the method: as §1
# [20] = target: Gal(b1-4)GlcNAc
# Summary of the method: as §1
# [21] = target: Gal(b1-4)GlcNAc(a1-6)Gal(b1-4)GlcNAc
# Summary of the method: as §1
# [22] = target: Gal(b1-4)GlcNAc(b1-2)Man(a1-3)[GlcNAc(b1-2)Man(a1-6)]Man(b1-4)GlcNAc(b1-4)GlcNAc
# Summary of the method: as §1
# [23] = target: Gal(b1-4)GlcNAc(b1-3)[Fuc(a1-3)GlcNAc(b1-6)]Gal(b1-4)Glc
# Summary of the method: as §1
# [24] = target: Gal(b1-4)GlcNAc(b1-6)Gal(b1-4)GlcNAc
# Summary of the method: as §1
# [25] = target: Gal3S(b1-4)[Fuc(a1-3)]Glc6S
# Summary of the method: as §1
# [26] = target: Gal3S(b1-4)[Fuc(a1-3)]GlcNAc
# Summary of the method: as §1
# [27] = target: Gal6P(b1-4)GlcNAc
# Summary of the method: as §1
# [28] = target: Gal6S(b1-3)GlcNAc
# Summary of the method: as §1
# [29] = target: Gal6S(b1-4)Glc6S
# Summary of the method: as §1
# [30] = target: GalNAc(a1-3)GalNAc(b1-3)Gal(a1-4)Gal(b1-4)Glc
# Summary of the method: as §1
# [31] = target: GalNAc(b1-4)GlcNAc
# Summary of the method: as §1
# [32] = target: GalNAc(b1-4)GlcNAc(b1-2)Man(a1-3)[GalNAc(b1-4)GlcNAc(b1-2)Man(a1-6)]Man(b1-4)GlcNAc(b1-4)GlcNAc
# Summary of the method: as §1
# [33] = target: GalNAc3S(b1-4)GlcNAc3S
# Summary of the method: as §1
# [34] = target: Glc(b1-4)Glc
# Summary of the method: as §1
# [35] = target: GlcNAc(b1-2)Man(a1-3)[GlcNAc(b1-4)][GlcNAc(b1-2)Man(a1-6)]Man(b1-4)GlcNAc(b1-4)GlcNAc
# Summary of the method: as §1
# [36] = target: GlcNAc(b1-2)[GlcNAc(b1-6)]Man(a1-6)[GlcNAc(b1-4)][GlcNAc(b1-2)Man(a1-3)]Man(b1-4)GlcNAc(b1-4)GlcNAc
# Summary of the method: as §1
# [37] = target: GlcNAc(b1-3)Gal(b1-4)GlcNAc(b1-3)Gal(b1-4)GlcNAc(b1-2)[GlcNAc(b1-3)Gal(b1-4)GlcNAc(b1-3)Gal(b1-4)GlcNAc(b1-6)]Man(a1-6)[GlcNAc(b1-3)Gal(b1-4)GlcNAc(b1-3)Gal(b1-4)GlcNAc(b1-2)Man(a1-3)]Man(b1-4)GlcNAc(b1-4)[Fuc(a1-6)]GlcNAc
# Summary of the method: as §1
# [38] = target: GlcNAc(b1-3)Gal(b1-4)GlcNAc(b1-3)Gal(b1-4)GlcNAc(b1-3)GalNAc
# Summary of the method: as §1
# [39] = target: GlcNAc(b1-6)GalNAc
# Summary of the method: as §1
# [40] = target: Kdn(a2-3)Gal(b1-4)Glc
# Summary of the method: as §1
# [41] = target: Man(a1-2)Man(a1-3)[Man(a1-2)Man(a1-6)]Man(a1-6)[Man(a1-2)Man(a1-2)Man(a1-3)]Man(b1-4)GlcNAc(b1-4)GlcNAc
# Summary of the method: as §1
# [42] = target: Man(a1-2)Man(a1-6)[Man(a1-3)]Man(a1-6)[Man(a1-2)Man(a1-2)Man(a1-3)]Man
# Summary of the method: as §1
# [43] = target: Man(a1-3)[Man(a1-6)]Man(a1-6)[Man(a1-3)]Man
# Summary of the method: as §1
# [44] = target: Man(a1-6)Man
# Summary of the method: as §1
# [45] = target: Neu5Ac(a2-3)Gal(b1-3)GlcNAc(b1-2)Man(a1-3)[Neu5Ac(a2-3)Gal(b1-3)GlcNAc(b1-2)Man(a1-6)]Man(b1-4)GlcNAc(b1-4)GlcNAc
# Summary of the method: as §1
# [46] = target: Neu5Ac(a2-3)Gal(b1-3)GlcNAc6S
# Summary of the method: as §1
# [47] = target: Neu5Ac(a2-3)Gal(b1-4)GlcNAc(b1-3)Gal(b1-3)GlcNAc
# Summary of the method: as §1
# [48] = target: Neu5Ac(a2-3)Gal(b1-4)GlcNAc6S
# Summary of the method: as §1
# [49] = target: Neu5Ac(a2-6)Gal(b1-4)GlcNAc(b1-2)Man(a1-3)Man(b1-4)GlcNAc(b1-4)GlcNAc
# Summary of the method: as §1
# [50] = target: Neu5Ac(a2-6)Gal(b1-4)GlcNAc(b1-2)Man(a1-3)[Man(a1-6)]Man(b1-4)GlcNAc(b1-4)GlcNAc
# Summary of the method: as §1
# [51] = target: Neu5Ac(a2-6)GlcNAc(b1-4)GlcNAc(b1-4)GlcNAc
# Summary of the method: as §1
# [52] = target: Neu5Ac(a2-8)Neu5Ac(a2-3)Gal(b1-3)GalNAc(b1-4)[Neu5Ac(a2-8)Neu5Ac(a2-3)]Gal(b1-4)Glc
# Summary of the method: as §1
# [53] = target: Neu5Ac(a2-8)Neu5Ac(a2-3)[Gal(b1-3)GalNAc(b1-4)]Gal(b1-4)Glc
# Summary of the method: as §1
# [54] = target: Neu5Gc(a2-3)Gal(b1-4)[Fuc(a1-3)]GlcNAc
# Summary of the method: as §1
binder,measurement,setting,value
B1,glycan array binding signal (z-score),[1],2.99
same,glycan array binding signal (z-score),[2],2.89
same,glycan array binding signal (z-score),[3],-0.856
same,glycan array binding signal (z-score),[4],-0.43
same,glycan array binding signal (z-score),[5],2.76
same,glycan array binding signal (z-score),[6],-0.513
same,glycan array binding signal (z-score),[7],-0.886
same,glycan array binding signal (z-score),[8],4.03
same,glycan array binding signal (z-score),[9],-0.716
same,glycan array binding signal (z-score),[10],1.32
same,glycan array binding signal (z-score),[11],-0.28
same,glycan array binding signal (z-score),[12],0.285
same,glycan array binding signal (z-score),[13],2.75
same,glycan array binding signal (z-score),[14],-0.733
same,glycan array binding signal (z-score),[15],3.09
same,glycan array binding signal (z-score),[16],-0.766
same,glycan array binding signal (z-score),[17],-0.955
same,glycan array binding signal (z-score),[18],3.2
same,glycan array binding signal (z-score),[19],1.9
same,glycan array binding signal (z-score),[20],-0.639
same,glycan array binding signal (z-score),[21],2.75
same,glycan array binding signal (z-score),[22],-0.757
same,glycan array binding signal (z-score),[23],0.166
same,glycan array binding signal (z-score),[24],-0.725
same,glycan array binding signal (z-score),[25],0.338
same,glycan array binding signal (z-score),[26],-0.327
same,glycan array binding signal (z-score),[27],-0.442
same,glycan array binding signal (z-score),[28],-0.519
same,glycan array binding signal (z-score),[29],-0.34
same,glycan array binding signal (z-score),[30],-0.209
same,glycan array binding signal (z-score),[31],2.31
same,glycan array binding signal (z-score),[32],7.58
same,glycan array binding signal (z-score),[33],-0.031
same,glycan array binding signal (z-score),[34],0.66
same,glycan array binding signal (z-score),[35],-0.289
same,glycan array binding signal (z-score),[36],-0.522
same,glycan array binding signal (z-score),[37],0.854
same,glycan array binding signal (z-score),[38],-0.766
same,glycan array binding signal (z-score),[39],2.85
same,glycan array binding signal (z-score),[40],4.07
same,glycan array binding signal (z-score),[41],3.3
same,glycan array binding signal (z-score),[42],-0.524
same,glycan array binding signal (z-score),[43],-0.782
same,glycan array binding signal (z-score),[44],-0.696
same,glycan array binding signal (z-score),[45],-0.809
same,glycan array binding signal (z-score),[46],0.954
same,glycan array binding signal (z-score),[47],-1.04
same,glycan array binding signal (z-score),[48],-0.786
same,glycan array binding signal (z-score),[49],-0.792
same,glycan array binding signal (z-score),[50],-0.896
same,glycan array binding signal (z-score),[51],0.349
same,glycan array binding signal (z-score),[52],-0.862
same,glycan array binding signal (z-score),[53],-0.73
same,glycan array binding signal (z-score),[54],-0.363
